Article PMC9838217, “Structure of SALL4 zinc finger domain reveals link between AT-rich DNA binding and Okihiro syndrome”
Residue numbers refer to the chain shown, from its start.

Assays:
[1] = biological target: T1, SALL4 ZFC4 R900W (HT-SELEX) (Mus musculus, UniProt Q8BX22 870-940, R900W); test: HT-SELEX; high values mean tight binding; conditions: protein: recombinant; vector His6-GST; dsDNA, one strand shown
T1 sequence: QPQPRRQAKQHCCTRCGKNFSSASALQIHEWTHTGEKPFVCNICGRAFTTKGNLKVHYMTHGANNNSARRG
In short: (§1)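 For each canonical k-mer, binding signal is the read fraction as fold change versus the initial random library. Data came from up to 6 triplicate cycles in which purified recombinant mouse SALL4 zinc finger cluster 4 (residues 870–940, 1 µg) was incubated 10 min at room temperature with library DNA (1.5 µg first cycle, 200 ng later) in 100 µl of 10 mM Tris–HCl pH 7.5, 50 mM NaCl, poly(dI-dC), DTT, followed by Ni2+ bead capture, PCR amplification, MiSeq sequencing and a 6-mer scan.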

[2] = biological target: T2, SALL4 ZFC4 G921D (HT-SELEX) (Mus musculus, UniProt Q8BX22 870-940, G921D); test: HT-SELEX; high values mean tight binding; conditions: protein: recombinant; vector His6-GST; dsDNA, one strand shown
T2 sequence: T1 sequence with W31R, G52D
In short: as §1

Row | Sequence | binding signal [1] | binding signal [2]
1 | CGCCCA | 0.107 ± 0.00392 fold-change vs cycle 0 | 0.227 ± 0.0707 fold-change vs cycle 0
2 | ACGCCT | 0.304 ± 0.0301 fold-change vs cycle 0 | 0.443 ± 0.0612 fold-change vs cycle 0
3 | AAGCCG | 0.241 ± 0.0209 fold-change vs cycle 0 | 0.357 ± 0.0555 fold-change vs cycle 0
4 | GGCCCA | 0.126 ± 0.00969 fold-change vs cycle 0 | 0.245 ± 0.0696 fold-change vs cycle 0
5 | GATGGC | 0.36 ± 0.0133 fold-change vs cycle 0 | 0.489 ± 0.0668 fold-change vs cycle 0
6 | CTCTTA | 1.6 ± 0.108 fold-change vs cycle 0 | 1.46 ± 0.111 fold-change vs cycle 0
7 | GCGAAC | 0.281 ± 0.0107 fold-change vs cycle 0 | 0.417 ± 0.0584 fold-change vs cycle 0
8 | GCCAGC | 0.102 ± 0.00774 fold-change vs cycle 0 | 0.211 ± 0.0594 fold-change vs cycle 0
9 | CGCTAG | 0.338 ± 0.0234 fold-change vs cycle 0 | 0.465 ± 0.071 fold-change vs cycle 0
10 | GCCGTA | 0.228 ± 0.00567 fold-change vs cycle 0 | 0.345 ± 0.066 fold-change vs cycle 0
11 | CGCGCC | 0.0255 ± 0.00279 fold-change vs cycle 0 | 0.0934 ± 0.0574 fold-change vs cycle 0
12 | GCGCGC | 0.0165 ± 0.00409 fold-change vs cycle 0 | 0.0747 ± 0.0529 fold-change vs cycle 0
13 | GCGAGA | 0.334 ± 0.0226 fold-change vs cycle 0 | 0.472 ± 0.0669 fold-change vs cycle 0
14 | ACTGGC | 0.318 ± 0.0103 fold-change vs cycle 0 | 0.448 ± 0.0505 fold-change vs cycle 0
15 | GTCGGA | 0.35 ± 0.00494 fold-change vs cycle 0 | 0.501 ± 0.0597 fold-change vs cycle 0
16 | GAAGTA | 1.6 ± 0.0945 fold-change vs cycle 0 | 1.43 ± 0.121 fold-change vs cycle 0
17 | GGGCAA | 0.299 ± 0.00241 fold-change vs cycle 0 | 0.434 ± 0.0775 fold-change vs cycle 0
18 | CGCGGC | 0.0238 ± 0.000376 fold-change vs cycle 0 | 0.0986 ± 0.055 fold-change vs cycle 0
19 | GGCCAA | 0.221 ± 0.00964 fold-change vs cycle 0 | 0.358 ± 0.0813 fold-change vs cycle 0
20 | CCTCGC | 0.171 ± 0.0115 fold-change vs cycle 0 | 0.295 ± 0.0773 fold-change vs cycle 0
21 | CGGGCA | 0.116 ± 0.00794 fold-change vs cycle 0 | 0.223 ± 0.0617 fold-change vs cycle 0

Row | Sequence | binding signal [1] | binding signal [2]
22 | CCGACA | 0.311 ± 0.0211 fold-change vs cycle 0 | 0.462 ± 0.0665 fold-change vs cycle 0
23 | AGTGCC | 0.287 ± 0.0119 fold-change vs cycle 0 | 0.444 ± 0.0567 fold-change vs cycle 0
24 | CGGGTC | 0.212 ± 0.0149 fold-change vs cycle 0 | 0.342 ± 0.0694 fold-change vs cycle 0
25 | CGTCGC | 0.097 ± 0.00631 fold-change vs cycle 0 | 0.194 ± 0.077 fold-change vs cycle 0
26 | CGGACG | 0.164 ± 0.00531 fold-change vs cycle 0 | 0.264 ± 0.055 fold-change vs cycle 0
27 | GACGCA | 0.263 ± 0.0079 fold-change vs cycle 0 | 0.386 ± 0.0647 fold-change vs cycle 0
28 | ACGGGG | 0.257 ± 0.00971 fold-change vs cycle 0 | 0.37 ± 0.0678 fold-change vs cycle 0
29 | AGGCAC | 0.34 ± 0.0246 fold-change vs cycle 0 | 0.486 ± 0.0565 fold-change vs cycle 0
30 | CCCCCA | 0.312 ± 0.0194 fold-change vs cycle 0 | 0.423 ± 0.0709 fold-change vs cycle 0
31 | AGGCCT | 0.384 ± 0.0275 fold-change vs cycle 0 | 0.516 ± 0.0785 fold-change vs cycle 0
32 | AGCCCG | 0.14 ± 0.0115 fold-change vs cycle 0 | 0.253 ± 0.0774 fold-change vs cycle 0
33 | GCCTCC | 0.209 ± 0.0253 fold-change vs cycle 0 | 0.334 ± 0.0802 fold-change vs cycle 0
34 | CCGGCA | 0.108 ± 0.00217 fold-change vs cycle 0 | 0.221 ± 0.0662 fold-change vs cycle 0
35 | ATCCGC | 0.279 ± 0.016 fold-change vs cycle 0 | 0.426 ± 0.0842 fold-change vs cycle 0
36 | AACGGC | 0.225 ± 0.0115 fold-change vs cycle 0 | 0.356 ± 0.0593 fold-change vs cycle 0
37 | ACCCGC | 0.145 ± 0.00827 fold-change vs cycle 0 | 0.259 ± 0.0632 fold-change vs cycle 0
38 | CGACAC | 0.316 ± 0.0105 fold-change vs cycle 0 | 0.48 ± 0.0742 fold-change vs cycle 0
39 | GCGCCA | 0.0557 ± 0.0063 fold-change vs cycle 0 | 0.143 ± 0.0639 fold-change vs cycle 0
40 | GGCACC | 0.163 ± 0.0146 fold-change vs cycle 0 | 0.28 ± 0.0664 fold-change vs cycle 0
41 | CCGCAG | 0.123 ± 0.0191 fold-change vs cycle 0 | 0.234 ± 0.0772 fold-change vs cycle 0
